# Experimental data from paper PMC5540273 (PLoS ONE, 2017).
# Several values for one entry are separate records, joined by “and”; a condition that tells them apart may be missing. Equal values may be shown once. Read-outs that look alike come from different tables or passages of the source.
# Columns and labels:
# PFTK1 = tested on: T1, PFTK1; conditions: concentration: 1 μM, replicates: in singlicate, n = 1
# T1 construct: gene CDK14
# PHKG1 = conditions: concentration: 1 μM, replicates: in singlicate; n = 1
# PHKG2 = conditions: concentration: 1 μM, replicates: in singlicate, n = 1
# PIK3C2B = conditions: concentration: 1 μM, replicates: in singlicate; n = 1
# PIK3C2G = conditions: concentration: 1 μM, replicates: in singlicate, n = 1
# PIK3CA = conditions: concentration: 1 μM, replicates: in singlicate; n = 1
# PIK3CB = conditions: concentration: 1 μM, replicates: in singlicate; n = 1
# PIK3CD = conditions: concentration: 1 μM, replicates: in singlicate, n = 1
# PIK3CG = conditions: concentration: 1 μM, replicates: in singlicate; n = 1
# PIK4CB = tested on: T2, PIK4CB; conditions: concentration: 1 μM, replicates: in singlicate, n = 1
# T2 construct: gene PI4KB
# 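Further: KINOMEscan kinase panel screen.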
Compound,%Inh (PFTK1) [%],%Inh (PHKG1) [%],%Inh (PHKG2) [%],%Inh (PIK3C2B) [%],%Inh (PIK3C2G) [%],%Inh (PIK3CA) [%],%Inh (PIK3CB) [%],%Inh (PIK3CD) [%],%Inh (PIK3CG) [%],%Inh (PIK4CB) [%],%Inh (PFTK1; 1 µM),%Inh (PHKG2; 1 µM),%Inh (PIK3C2G; 1 µM),%Inh (PIK3CD; 1 µM),%Inh (PIK4CB; 1 µM)
COc1cc(Nc2nccc(N3CCC(NC(=O)c4cccc(NC(C)=O)c4)C3)n2)cc(OC)c1OC (centres unmarked) [GSK1379754],18,7,3,100,0,99.9,0,0,99.9,0,–,–,–,–,–
Cl.Oc1cccc(Nc2ccnc3cc(-c4ccncc4)ccc23)c1 [GW494601],12,0,0,13,2,0,0,22,0,0,–,–,–,–,–
Cc1c2ccc(N(C)c3ccnc(Nc4cccc(S(N)(=O)=O)c4)n3)cc2nn1Cc1ccccc1.Cl.Cl [GW787226],27,0,0,5,0,0,0,0,0,0,–,–,–,–,–
Fc1ccc(-c2nn3c(OCC(F)(F)F)cccc3c2-c2ccncc2)cc1 [GW514784],3,0,0,0,0,0,0,30,0,0,–,–,–,–,–
Cn1ccc2ncnc(Oc3ccc(NC(=O)Nc4ccncc4)c(Cl)c3)c21,0,0,5,16,43,11,0,26,26,0,–,–,–,–,–
CNc1ncnc2[nH]ncc12 [SKF-18355],0,0,0,3,0,1,0,0,5,17,–,–,–,–,–
NS(=O)(=O)c1cccc(-c2ccc3ncc(N4CCOCC4)nc3c2)c1 [GSK1535721],24,0,41,0,14,13,12,34,29,81,–,–,–,–,–
Fc1ccc(-c2ncn(CCCN3CCOCC3)c2-c2cccnc2)cc1 [SB-211743],0,3,0,0,0,10,0,0,0,17,–,–,–,–,–
O=C(NCCCN1CCOCC1)c1cccc(Nc2nccc(Nc3ccc(Oc4ccccc4)cc3)n2)c1 [GW663929],43,0,14,6,0,12,18,7,11,21,–,–,–,–,–
CC(C)(CN)c1nc(-c2ccc(Cl)c(O)c2)c(-c2ccncc2)[nH]1.O=C(O)C(F)(F)F [SB-477794],–,0,–,0,–,0,0,–,0,–,6% and 3%,12% and 0%,0% and 5%,20% and 5%,25% and 0%
Nc1nc(-c2ccc3c(N)n[nH]c3c2)cc(N2CCCC2)n1 [GSK2227430],0,0,0,0,0,0,0,0,0,14,–,–,–,–,–
O=C(NCCNc1ccnc(Nc2ccc(F)cc2)n1)c1cc2ccccc2s1 [GSK1379874],0,0,0,0,0,0,0,0,0,0,–,–,–,–,–
O=c1cc(N2CCOCC2)nc2n(Cc3cccc(Cl)c3Cl)c(C3CC3)nn12 [GSK2358994],0,8,0,70,64,8,100,82,45,0,–,–,–,–,–
Cc1cccc(-c2nc(-c3ccc(S(C)(=O)=O)cc3)sc2-c2ccncc2)c1,0,0,0,0,49,20,1,25,10,0,–,–,–,–,–
CSc1ccc(-c2cc3ncnc(SCC(=O)O)c3s2)cc1,3,0,0,0,0,0,0,8,2,0,–,–,–,–,–
NS(=O)(=O)CCc1cccc(Nc2nccc(-c3c(-c4cccc(NC(=O)c5c(F)cccc5F)c4)nn4ccccc34)n2)c1 [GSK336735],26,0,4,0,0,0,0,0,0,0,–,–,–,–,–
CCc1ccnc(/C=C/c2n[nH]c3cc(Sc4ccccc4C(=O)NC)ccc23)c1,8,17,6,0,0,0,0,10,0,0,–,–,–,–,–
